Screens: PubChem, The Scripps Research Institute Molecular Screening Center
Compounds with a hit are over-represented: about 5.7% of the library has one in this group of screens.
hgDAF-12 ag – agonists of H. glycines DAF-12 nuclear receptor. HEK293 GAL4-hgDAF12 UAS-luciferase reporter, agonist luminescence; normalized to butyrate control. 1.8% of 370,000 active. activation, % at 6.8 µM;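 active = activation above a cutoff set at the mean of all screened compounds plus 3 SD, cut at about 10% in these data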
DAX1 inh-1 – blocks DAX1 repression of SF-1 activated StAR promoter. 1.1% of 370,000 active. inhibition, % at 6.8 µM. HEK293T StAR-luciferase reporter, SF-1/DAX-1 repression relief;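 active = inhibition above the mean over all tested compounds plus 3 SD, cut at about 3.6% in these data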;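 note: higher inhibition means more luminescence from relief of DAX-1 repression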
AHR act – activators of human aryl hydrocarbon receptor; 2.5% of 320,000 active; P35869; activation, % at 5 µM; AID 2796; AHR-responsive luciferase reporter cells, luminescence; in the data active = activation above about 47%
hcDAF-12 act – H. contortus DAF-12 activation, primary screen | HEK293 hcDAF-12 lit1-tk-luc reporter, luminescence; 0% DMSO, 100% Δ7-dafachronic acid | activation, % at 6.8 µM | 1.4% of 370,000 active;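 active = activation above the mean of all tested compounds plus 3 SD, cut at about 5.5% in these data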
DAX1 inh-2 – NR0B1 (DAX1) inhibition. HEK293 Gal4-DAX1 luciferase reporter, luminescence. inhibition, % at 6.75 µM. 0.99% of 340,000 active. AID 504766;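 active = inhibition above the mean over all tested compounds plus 3 SD, cut at about 4.2% in these data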;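 note: inhibition shows as a rise in luminescence from relieved DAX1 repression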
Target sequence (P51843 207-470 limits assumed): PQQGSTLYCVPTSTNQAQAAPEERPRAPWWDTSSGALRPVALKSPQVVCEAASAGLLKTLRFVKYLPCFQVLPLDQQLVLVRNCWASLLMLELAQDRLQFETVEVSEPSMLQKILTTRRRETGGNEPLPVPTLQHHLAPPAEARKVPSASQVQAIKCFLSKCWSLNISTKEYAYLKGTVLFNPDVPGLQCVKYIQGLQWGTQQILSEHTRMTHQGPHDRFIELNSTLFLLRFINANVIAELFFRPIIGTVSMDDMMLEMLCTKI
ssDAF12 agonist – S. stercoralis DAF-12 activation, primary screen | HEK293 ssDAF-12/GRIP1 lit1-tk-luc reporter, luminescence; % of 3 µM dafachronic acid response | activation, % at 6.8 µM | 1% of 370,000 active | AID 652126;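 active = activation above the mean over all tested compounds plus 3 SD, cut at about 0.9% in these data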
A number is an active result; – = inactive; · = no result given; ! = a repeat was not active.

SMILES	hgDAF-12 ag	DAX1 inh-1	AHR act	hcDAF-12 act	DAX1 inh-2	ssDAF12 agonist
O=[N+]([O-])c1ccccc1S(=O)(=O)Nc1cccc(S(=O)(=O)N2CCCC2)c1	–	–	–	–	–	–
N/C(=N\OC(=O)c1ccco1)c1cccc([N+](=O)[O-])c1	13	–	–	–	–	–
COc1cccc(CNS(=O)(=O)c2cc(Br)ccc2Br)c1OC	–	–	·	–	·	–
Cc1ccsc1C(=O)OCc1cc(=O)n2ccsc2n1	12.8	4.3	–	–	–	0.9
CC1CCCCN1C(=O)COC(=O)c1cc(Cl)c2c(c1)OCO2 (stereo unspecified)	–	3.7	·	–	–	–
CCN1CCN(c2ccc(NC(=O)c3ccc4c(c3)[nH]c(=O)n4Cc3ccc(F)cc3)cc2)CC1	–	–	–	–	–	–
Cc1cc(C)n2c(SC(C)C(=O)NC3(C#N)CCCCC3)nnc2n1 (stereo unspecified)	–	–	–	–	–	–
O=C(Nc1nc2c(F)cccc2s1)C1CC1	–	–	48	–	–	–
Nc1nc(SCCO)[nH]c(=O)c1NC(=O)c1ccc(Br)o1	–	–	–	–	–	–
CN(CC(=O)NCCc1ccc(S(N)(=O)=O)cc1)S(=O)(=O)c1ccc(Br)s1	–	–	–	–	–	–
C/C(=C\C(=O)Nc1nccs1)c1ccccc1	11.7	–	–	–	–	–
Cn1c(=O)n(CCc2ccccc2)c(=O)c2c1nc1n2CCN1Cc1ccco1	–	–	66	–	–	–
Cc1cccc(C2=NN(c3ccccc3)[C@@H](C(=O)N3CCOC3=O)[C@@H]2C)c1	–	3.7	·	–	–	–
CC1(C)CC(=O)C=C(Nc2ccc(Cl)cc2)C1	–	–	–	–	–	–
O=C(N/N=C\c1ccc([N+](=O)[O-])o1)c1cncc(Br)c1	–	–	–	–	–	–
CCc1cc2c3c(c(=O)oc2cc1O)CCCC3	–	–	76	–	–	–
O=S(=O)(c1ccc2ccccc2c1)N1CCN(c2ccc(O)cc2)CC1	–	–	–	–	–	–
Cc1c(-c2nc(-c3ccncc3)no2)cccc1[N+](=O)[O-]	–	–	65	–	–	–
C=CCSC1=N/C(=C/c2ccsc2)C(=O)N1c1ccccc1	–	–	–	–	5.0	–
Cc1c(NC(=O)C(C)OC(=O)c2cc(-c3cccc4ccccc34)nc3ccccc23)c(=O)n(-c2ccccc2)n1C (stereo unspecified)	11	–	–	–	–	–
O=C(CCS(=O)(=O)c1ccccc1)Nc1nc2cc3c(cc2s1)OCO3	–	–	–	–	4.9	–
Cc1ccc2nc(-c3ccc(Cl)cc3)c(Cc3ccsc3)n2c1	13	–	·	–	·	–
C/C(=N\NC(=O)c1sccc1-n1cccc1)c1cccs1	–	–	78	–	–	–
CC(C)C[C@H]1COc2cc(Br)ccc2S(=O)(=O)N1Cc1cn(CCC2OCCO2)nn1	–	–	·	–	·	–
c1cnc2cc(-c3ccsc3)ncc2c1	–	–	–	–	–	–
SMILES	hgDAF-12 ag	DAX1 inh-1	AHR act	hcDAF-12 act	DAX1 inh-2	ssDAF12 agonist
O=[N+]([O-])CC(=Nc1ccc(F)cc1)N/N=C\c1oc(O)c2ccccc12	·	·	54	·	·	·
Fc1ccc(-c2nc3ccc(Br)cn3c2Cc2ccsc2)cc1	–	–	·	–	·	–
O=C(NCCc1ccccc1)c1ccc(-c2ccccc2C(F)(F)F)o1	–	–	–	–	·	–
Cc1sc(NC(=O)c2ccccc2F)c(CN2CCCCC2)c1C	–	–	–	6.2	–	–
C(=N\Nc1nncc2ccccc12)/c1ccccn1	–	–	–	–	–	–
CC(C)[C@H](NC(=O)N1c2ccccc2NC(=O)[C@@H]1C(C)C)C(=O)N[C@H](Cc1ccccc1)C(=O)O	–	–	–	–	–	–
Cc1ccc(C(=O)Nc2cc(Cl)ccc2Oc2ccccc2)cc1[N+](=O)[O-]	–	–	67	–	–	–
CC(C)(C)c1csc(N/N=C/c2ccc(O)cc2)n1	–	–	72.3	–	–	–
O=C(N/N=C/c1cc2c(cc1Br)OCO2)c1cccnc1	–	–	48	–	–	–
CNc1nc(N)nc(-c2cc(Cl)ccc2OC)n1	–	–	–	–	–	–
Cn1c(-c2ccc(CN3CCCCC3)o2)nc2ccccc21	–	–	–	5.8	–	1.2
Brc1ccccc1-c1nc(-c2ccccc2)no1	·	·	50	·	·	·
Cc1oc(-c2ccccc2F)nc1CS(=O)CC(=O)NCc1ccc2c(c1)OCO2 (stereo unspecified)	–	–	50.0	–	–	–
S=C1NCN(CC2CC2)CN1	–	–	·	–	·	–
